Consider 41 compounds from PubChem BioAssay AID1211 (NMMLSC, 2008).

The target of the assay is Estrogen receptor (Homo sapiens) (UniProt P03372). Description: displacement of fluorescent estrogen from ERalpha – cell-based, Cos7 ERalpha-GFP, flow cytometry, primary screen (AID 1211).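 Further: 0% = DMSO vehicle wells and 100% = no E2-Alexa633 signal left.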 The following applies: fluorescent ligand competition, stronger effect = higher value.

Molecules are shown by their SMILES. Activity calls are given as the source filed them. How the calls were made is not given here.

Chain of Estrogen receptor (Homo sapiens) (P03372 whole entry, looked up): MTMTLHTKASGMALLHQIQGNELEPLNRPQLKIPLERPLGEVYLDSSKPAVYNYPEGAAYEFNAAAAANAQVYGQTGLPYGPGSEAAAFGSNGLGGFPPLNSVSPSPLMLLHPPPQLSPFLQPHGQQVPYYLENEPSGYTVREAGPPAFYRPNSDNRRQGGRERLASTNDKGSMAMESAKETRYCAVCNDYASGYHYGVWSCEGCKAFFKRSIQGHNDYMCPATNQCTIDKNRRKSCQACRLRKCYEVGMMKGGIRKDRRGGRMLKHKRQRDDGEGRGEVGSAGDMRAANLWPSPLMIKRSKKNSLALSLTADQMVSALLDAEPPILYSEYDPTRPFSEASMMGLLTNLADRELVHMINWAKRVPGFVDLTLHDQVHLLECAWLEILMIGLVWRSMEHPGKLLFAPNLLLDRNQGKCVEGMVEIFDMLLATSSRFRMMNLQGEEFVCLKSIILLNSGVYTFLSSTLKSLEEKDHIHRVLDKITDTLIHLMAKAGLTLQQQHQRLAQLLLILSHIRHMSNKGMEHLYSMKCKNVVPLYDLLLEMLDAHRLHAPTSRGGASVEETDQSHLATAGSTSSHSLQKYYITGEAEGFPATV

Consider `O=C1CC(c2ccc3c(c2)OCO3)c2ccc3ccccc3c2N1` (stereo not given), for which, under “at 10 µM”, the inhibition of ligand binding is 0% (inactive). With `COc1ccc(C2CC(=O)Nc3ccccc3S2(=O)=O)cc1OC` (stereo not given), the inhibition of ligand binding (at 10 µM) is 0% (inactive).

On to `COc1ccc(OC)c(NC(=O)c2cc(-c3ccc(C)cc3O)n[nH]2)c1`, for which the inhibition of ligand binding is 40% (inactive) (at 10 µM) and 5% (binding inhibition, at 0.1 µM). Regarding `CN1CCc2cccc3c2[C@@H]1Cc1ccc(O)c(O)c1-3`, the inhibition of ligand binding (at 10 µM) is 42% (inactive) and the inhibition of ligand binding (binding inhibition, at 0.1 µM) stood at 6%. Turning to `O=C(O)c1cc(-c2ccco2)nc2ccccc12`, the inhibition of ligand binding reads like this: (at 10 µM) 57% (inactive); (binding inhibition, at 0.1 µM) 21%. In the case of `Cc1ccc2nc(/C(C#N)=C\c3ccc(N4CCCCC4)c([N+](=O)[O-])c3)[nH]c2c1`, the inhibition of ligand binding was 55% (inactive) (at 10 µM) and 25% (binding inhibition, at 0.1 µM). As for `CCCCCCc1cc2c3c(c(=O)oc2cc1OCC(N)=O)CCC3`, the inhibition of ligand binding (at 10 µM) is 3% (inactive). Turning to `O=C(Cc1cccs1)Nc1ccc(-c2nnn(CC(=O)N3CCOCC3)n2)cc1`, the inhibition of ligand binding runs as follows: (at 10 µM) 15% (inactive); (binding inhibition, at 0.1 µM) 55%. In the case of `CCc1cc2c3c(c(=O)oc2cc1OCC(=O)OC)CCCC3`, the inhibition of ligand binding (at 10 µM) was 3% (inactive). With `CC1CCCC(C)N1Cc1c(O)ccc2c3c(c(=O)oc12)CCC3` (stereo not given), the inhibition of ligand binding (at 10 µM) is 13% (inactive). `CC(Nc1ccc(N2CCNCC2)cc1[N+](=O)[O-])C12CC3CC(CC(C3)C1)C2` (stereo not given): the inhibition of ligand binding (at 10 µM) is 5% (inactive).

Regarding `CCOc1cc2c(cc1OCC)C(C(CC)CC)NCC2` (stereo not given), the inhibition of ligand binding (at 10 µM) was 0% (inactive). In the case of `COc1cc([N+](=O)[O-])cc2c1NC(c1ccc(Cl)cc1)C1CC=CC21` (stereo not given), the inhibition of ligand binding (at 10 µM) is 46% (inactive).

As for `Cc1cc(N)ccc1N=Nc1c(C)n(C)n(-c2ccccc2)c1=O`, the inhibition of ligand binding (at 10 µM) is 44% (inactive) and the inhibition of ligand binding (binding inhibition, at 0.1 µM) came to 3%. In the case of `COc1ccc(C2Nc3ccccc3C(=O)N2c2ccccc2)cc1COc1ccccn1` (stereo not given), the inhibition of ligand binding by setting is: (at 10 µM) 17% (inactive); (binding inhibition, at 0.1 µM) 58%.

Turning to `Cc1nc2ccccc2n1-c1cc(C(C)(C)C)c(O)c(C(C)(C)C)c1`, the inhibition of ligand binding (at 10 µM) is 9% (inactive).

For the compound `CN(C)NC(=S)Nc1ccc2nc(-c3ccccn3)c(-c3ccccn3)nc2c1`, the inhibition of ligand binding (at 10 µM) was 11% (inactive) and the inhibition of ligand binding (binding inhibition, at 0.1 µM) was 4%. On to `O=C(Nc1ccc2c(c1)nc1n2CCSC1)c1ccco1`, for which the inhibition of ligand binding by setting is: (at 10 µM) 20% (inactive); (binding inhibition, at 0.1 µM) 42%. As to `Cc1ccccc1OCC1Cc2c(nc(N)c(C#N)c2N)O1` (stereo not given), the inhibition of ligand binding (at 10 µM) was 31% (inactive) and the inhibition of ligand binding (binding inhibition, at 0.1 µM) worked out at 13%.

In the case of `O=C(CNc1ccccc1)N/N=C/c1cn(-c2ccccc2)nc1-c1ccccc1`, the inhibition of ligand binding was 28% (inactive) (at 10 µM) and 52% (binding inhibition, at 0.1 µM). Consider `COc1ccc2c(c1)c1c3n2CCNC3CCC1` (stereo not given), for which the inhibition of ligand binding (at 10 µM) was 25% (inactive). `CCCCCCc1cc2c3c(c(=O)oc2cc1OCC(=O)OC)CCC3`: the inhibition of ligand binding (at 10 µM) is 0% (inactive). Turning to `CCc1ccc(Nc2cc(C(=O)NCCCN3CCOCC3)c3ccccc3n2)cc1`, the inhibition of ligand binding reads like this: (at 10 µM) 25% (inactive); (binding inhibition, at 0.1 µM) 32%. For `N#Cc1ccc(-c2cccnc2)nc1SCC(=O)Nc1sc2c(c1C#N)CCC2`, for the setting “at 10 µM”, the inhibition of ligand binding is 15% (inactive). As for `CN(C)S(=O)(=O)N(CC(=O)N(Cc1ccccc1)Cc1ccccc1)c1ccccc1`, the inhibition of ligand binding is, setting by setting: (at 10 µM) 23% (inactive); (binding inhibition, at 0.1 µM) 24%.

In the case of `CCOc1cc2c(c([N+](=O)[O-])c1)NC(c1ccc(Br)cc1)C1CC=CC21` (stereo not given), under “at 10 µM”, the inhibition of ligand binding is 0% (inactive). Turning to `CCOC(=O)c1c(N)sc2c1CC(C)(C)NC2(C)C`, under “at 10 µM”, the inhibition of ligand binding was 8% (inactive). Take `O=C(O)c1ccc2c(c1)C1C=CCC1C(c1cccc([N+](=O)[O-])c1)N2` (stereo not given): the inhibition of ligand binding (at 10 µM) was 72% (active). Take `CC(=O)c1ccc(NC(=S)N2CCC(O)CC2)cc1`: the inhibition of ligand binding reads like this: (at 10 µM) 30% (inactive); (binding inhibition, at 0.1 µM) 23%. In the same order, the values of `COc1cc(C(C#N)N2N=C(c3ccccc3)CC2c2ccccc2)ccc1O` (stereo not given) are 3% (inactive) and 3%.

For the compound `CCOc1ccc(NS(=O)(=O)c2ccc3c(c2)[C@H]2C=CC[C@H]2[C@@H](c2cccc([N+](=O)[O-])c2)N3)cc1`, the inhibition of ligand binding (at 10 µM) is 0% (inactive). With `CCOC(=O)COc1cc2oc(=O)c3c(c2cc1CC)CCCC3`, where the note is “at 10 µM”, the inhibition of ligand binding is 0% (inactive).

As for `COc1cc(C(=O)Nc2nnc(-c3sccc3C)s2)cc(OC)c1OC`, the inhibition of ligand binding runs as follows: (at 10 µM) 2% (active); (binding inhibition, at 0.1 µM) 75%.

For `COc1ccc(NC(=O)C(c2ccccc2)N(C)C(=O)c2ccc(=O)[nH]c2)cc1` (stereo not given), the inhibition of ligand binding (at 10 µM) is 49% (active) and the inhibition of ligand binding (binding inhibition, at 0.1 µM) was 86%. As to `COc1cc(C=C(c2nc3ccccc3s2)c2nc3ccccc3s2)ccc1O`, the inhibition of ligand binding is, setting by setting: (at 10 µM) 31% (inactive); (binding inhibition, at 0.1 µM) 35%. As to `O=Cc1cn(-c2ccccc2)nc1-c1cc2c(ccc3ccccc32)oc1=O`, the inhibition of ligand binding (at 10 µM) is 40% (inactive) and the inhibition of ligand binding (binding inhibition, at 0.1 µM) was 55%. Consider `Cc1ccc(C)c(SCC(=O)OCC(=O)c2ccco2)c1`, for which the inhibition of ligand binding (at 10 µM) was 0% (inactive) and the inhibition of ligand binding (binding inhibition, at 0.1 µM) is 28%. In the same order, the values of `Cc1ccccc1NC(=O)CSc1nnc(-c2ccco2)c(-c2ccco2)n1` are 47% (active) and 66%. For the compound `CSc1nc2c(c(=O)[nH]1)C(c1cccs1)C1=C(CCCC1=O)N2` (stereo not given), the inhibition of ligand binding is 28% (inactive) (at 10 µM) and 30% (binding inhibition, at 0.1 µM). For `COc1ccccc1N1CCN(C(=O)c2ccc3nc(-c4ccco4)c(-c4ccco4)nc3c2)CC1`, the inhibition of ligand binding (at 10 µM) was 36% (active) and the inhibition of ligand binding (binding inhibition, at 0.1 µM) worked out at 82%.

On to `Cc1ccc(N=Cc2c(O)n(-c3ccc4c(c3)OCO4)c(=O)c3ccccc23)cc1`, for which the inhibition of ligand binding is 49% (inactive) (at 10 µM) and 19% (binding inhibition, at 0.1 µM).
